Screens as filed in PubChem.
Hits are enriched below; roughly 3.5% of the tested compounds scored in any of these assays.
Pf apPOL inh = Pf-apPOL DNA polymerase inhibition. AID 1794808. 210,000 tested, 0.25% active. Recombinant Pf-apPOL, molecular beacon fluorescence, 1.5 h. inhibition, % at 10 µM
mHTT-CaM PPI inh = inhibitors of human mutant huntingtin-calmodulin interaction; inhibition, % at 15 µM; P42858; AlphaScreen His-mHTT/GST-CaM binding, luminescence; 190,000 tested, 3.6% active
Target sequence (P42858 whole entry, looked up, change not shown): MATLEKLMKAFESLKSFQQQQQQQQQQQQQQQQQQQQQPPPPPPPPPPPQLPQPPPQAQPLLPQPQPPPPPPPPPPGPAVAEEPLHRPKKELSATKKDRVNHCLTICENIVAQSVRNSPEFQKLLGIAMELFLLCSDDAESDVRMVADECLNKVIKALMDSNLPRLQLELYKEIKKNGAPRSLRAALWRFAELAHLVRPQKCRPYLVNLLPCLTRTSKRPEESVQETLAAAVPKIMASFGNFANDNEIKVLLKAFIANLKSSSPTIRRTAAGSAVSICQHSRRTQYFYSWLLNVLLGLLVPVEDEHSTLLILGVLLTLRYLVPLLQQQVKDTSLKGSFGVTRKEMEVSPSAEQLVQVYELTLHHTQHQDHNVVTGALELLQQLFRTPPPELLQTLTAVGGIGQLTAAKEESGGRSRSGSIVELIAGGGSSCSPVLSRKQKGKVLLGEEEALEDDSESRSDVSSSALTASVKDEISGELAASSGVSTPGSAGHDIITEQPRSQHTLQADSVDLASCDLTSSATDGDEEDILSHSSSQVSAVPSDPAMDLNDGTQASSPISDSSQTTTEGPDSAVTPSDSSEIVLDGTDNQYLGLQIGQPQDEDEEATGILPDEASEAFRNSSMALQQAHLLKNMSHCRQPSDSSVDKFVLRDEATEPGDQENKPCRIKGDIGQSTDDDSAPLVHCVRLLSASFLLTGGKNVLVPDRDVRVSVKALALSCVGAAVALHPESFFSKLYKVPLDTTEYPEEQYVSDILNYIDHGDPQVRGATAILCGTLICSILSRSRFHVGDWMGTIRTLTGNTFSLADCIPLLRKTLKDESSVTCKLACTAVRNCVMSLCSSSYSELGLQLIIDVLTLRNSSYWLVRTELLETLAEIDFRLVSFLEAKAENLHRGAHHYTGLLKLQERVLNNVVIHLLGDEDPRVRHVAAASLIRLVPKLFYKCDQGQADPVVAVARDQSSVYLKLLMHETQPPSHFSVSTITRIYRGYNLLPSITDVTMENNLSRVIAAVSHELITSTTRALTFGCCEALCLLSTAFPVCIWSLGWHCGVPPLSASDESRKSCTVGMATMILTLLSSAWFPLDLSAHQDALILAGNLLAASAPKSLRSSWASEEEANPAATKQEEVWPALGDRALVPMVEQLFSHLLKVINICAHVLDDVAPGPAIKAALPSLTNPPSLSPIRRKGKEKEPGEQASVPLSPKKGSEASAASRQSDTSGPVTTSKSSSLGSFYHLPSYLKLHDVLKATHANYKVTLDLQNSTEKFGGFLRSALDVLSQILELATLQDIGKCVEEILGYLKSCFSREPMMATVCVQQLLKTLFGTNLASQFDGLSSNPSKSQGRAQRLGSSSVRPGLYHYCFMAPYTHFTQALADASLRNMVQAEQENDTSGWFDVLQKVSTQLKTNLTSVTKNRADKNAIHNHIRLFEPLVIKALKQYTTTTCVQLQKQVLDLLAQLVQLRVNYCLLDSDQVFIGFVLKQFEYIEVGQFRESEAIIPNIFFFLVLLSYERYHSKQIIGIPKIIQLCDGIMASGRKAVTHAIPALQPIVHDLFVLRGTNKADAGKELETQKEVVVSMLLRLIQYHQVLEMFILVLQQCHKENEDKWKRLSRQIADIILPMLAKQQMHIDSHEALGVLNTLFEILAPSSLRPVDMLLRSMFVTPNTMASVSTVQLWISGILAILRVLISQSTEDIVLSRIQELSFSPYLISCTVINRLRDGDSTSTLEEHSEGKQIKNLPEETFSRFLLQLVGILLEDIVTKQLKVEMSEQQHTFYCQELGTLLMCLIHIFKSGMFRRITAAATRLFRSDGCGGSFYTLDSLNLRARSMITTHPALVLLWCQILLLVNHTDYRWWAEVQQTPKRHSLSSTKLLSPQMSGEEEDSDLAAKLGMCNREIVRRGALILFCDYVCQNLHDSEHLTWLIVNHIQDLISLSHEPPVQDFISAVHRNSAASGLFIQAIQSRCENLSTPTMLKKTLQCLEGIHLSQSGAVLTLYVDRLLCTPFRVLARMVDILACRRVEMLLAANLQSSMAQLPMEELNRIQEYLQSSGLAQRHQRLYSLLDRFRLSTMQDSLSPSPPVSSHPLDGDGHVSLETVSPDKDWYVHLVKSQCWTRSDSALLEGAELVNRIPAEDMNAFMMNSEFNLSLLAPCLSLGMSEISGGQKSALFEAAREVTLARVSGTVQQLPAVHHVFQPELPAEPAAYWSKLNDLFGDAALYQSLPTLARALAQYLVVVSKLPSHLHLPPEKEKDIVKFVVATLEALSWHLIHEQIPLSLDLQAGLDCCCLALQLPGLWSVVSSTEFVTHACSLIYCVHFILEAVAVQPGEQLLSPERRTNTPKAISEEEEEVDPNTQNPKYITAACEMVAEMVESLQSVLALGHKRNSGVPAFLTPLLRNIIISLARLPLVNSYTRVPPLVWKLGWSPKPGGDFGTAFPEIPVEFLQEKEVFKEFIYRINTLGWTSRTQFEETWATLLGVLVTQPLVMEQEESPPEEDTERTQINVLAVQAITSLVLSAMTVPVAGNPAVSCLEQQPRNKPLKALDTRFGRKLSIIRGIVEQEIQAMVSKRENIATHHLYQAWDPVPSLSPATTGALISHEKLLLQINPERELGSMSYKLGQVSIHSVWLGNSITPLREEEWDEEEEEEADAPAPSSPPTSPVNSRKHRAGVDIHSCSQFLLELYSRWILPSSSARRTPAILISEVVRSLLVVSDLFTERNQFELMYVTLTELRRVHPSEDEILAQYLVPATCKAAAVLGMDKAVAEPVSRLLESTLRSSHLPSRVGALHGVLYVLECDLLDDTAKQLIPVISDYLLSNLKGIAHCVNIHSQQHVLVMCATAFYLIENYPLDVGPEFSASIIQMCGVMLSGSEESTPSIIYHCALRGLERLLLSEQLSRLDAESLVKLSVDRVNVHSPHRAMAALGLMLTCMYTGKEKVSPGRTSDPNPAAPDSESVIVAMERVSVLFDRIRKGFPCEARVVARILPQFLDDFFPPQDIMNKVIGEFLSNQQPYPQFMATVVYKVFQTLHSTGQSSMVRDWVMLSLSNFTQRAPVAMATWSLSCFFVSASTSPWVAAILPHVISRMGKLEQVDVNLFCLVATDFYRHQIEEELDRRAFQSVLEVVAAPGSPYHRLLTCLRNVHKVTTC
A number is an active result; – = inactive; · = not tested or not shown; ! = not confirmed by another sample. No stated cut-off is given here; in the data, active means inhibition above about 50%; inactive means the rest.

SMILES	Pf apPOL inh	mHTT-CaM PPI inh
CS(=O)(=O)N1CCCC(C(=O)Nc2nnc(-c3ccno3)o2)C1 (centres undefined)	–	50
CC(C)C[C@@H]1COc2cccc(N3CCN(Cc4ccccc4F)CC3)c2S(=O)(=O)N1	–	–
COc1ccc(OCC(=O)N2CCc3cn(C)c4cccc(c34)C2)cc1	–	–
O=C(Nc1nc(-c2cc3ccccc3o2)cs1)c1cnccn1	–	–
Cc1ccc(C2CC(c3cccn3C)=NN2C(=O)CN(C)C(=O)C2CCC2)cc1 (centres undefined)	–	54
O=C1C(=Cc2ccc(-c3ccccc3[N+](=O)[O-])o2)C(=O)c2ccccc21	–	–
O=C(NCc1ccco1)c1cc(-c2cccs2)n(C2CCS(=O)(=O)C2)n1 (centres undefined)	–	–
CC(=O)Nc1ccc(C)cc1S(=O)(=O)N1CCCC(C)(C(=O)NCc2ccccc2)C1 (centres undefined)	–	–
COc1ccccc1NC(=O)N1CCC2(CC1)Nc1ccccc1-n1cccc12	–	–
COc1cccc(C2CC(c3ccc(OC)cc3OC)n3ncnc3N2)c1 (centres undefined)	–	–
CN(C)c1ncncc1N1CCC(C(=O)N2CCN(c3cccc(Cl)c3)CC2)CC1	–	74.5
CC1(C)CC(=O)C2=C(C1)OC(N)=C(C#N)C2c1ccc(-c2ccccc2)cc1 (centres undefined)	–	–
CC12CC3CC(C)(C1)CC(c1ccc(O)cc1)(C3)C2	–	65
O=C(Nc1cccc(Br)c1)C1CCN(C(=O)c2ccccc2Cl)CC1	–	–
COc1cccc(CN2CCc3nc(N4CCCC4)ncc3C2)c1OC	–	88
CC(C)CN1CCC(=O)N([C@H](COc2ccccc2)Cc2ccccc2)CC1	–	–
O=C1C(=C(c2ccccc2)c2ccccc2)C(=O)c2ccccc21	–	60.7
COc1ccc(CCNC(=O)c2sc3nc(-c4ccccc4)cn3c2C)cc1OC	–	–
COc1ccc(NS(=O)(=O)c2ccc(Cl)c(C(=O)Nc3ccccc3[N+](=O)[O-])c2)cc1	–	–
CN(C)S(=O)(=O)c1ccc(COc2ccccc2C(=O)NCCC2=CCCCC2)o1	–	–
Cc1c(NC(=O)c2ccc(C(F)(F)F)cc2)cccc1-n1cnnn1	–	–
O=C(c1ccc2c(c1)OCO2)N1CCc2c(nc3cc(-c4ccccc4)[nH]n3c2=O)C1	–	–
O=C1CC(c2ccccc2)CC2=C1C(c1ccc(F)cc1)Nc1ccccc1N2 (centres undefined)	–	–
Cc1ccc2sc(N(CCCn3ccnc3)C(=O)c3ccc4c(c3)OCCO4)nc2c1C	–	58
CCCNC(=O)C1CC(=O)N(CCc2c[nH]c3ccc(Cl)cc23)C1 (centres undefined)	–	–
SMILES	Pf apPOL inh	mHTT-CaM PPI inh
COC(=O)c1cc(Nc2ccc3c(c2)OCO3)c2cccc(F)c2n1	–	51.0
Cc1cc(C(=O)Nc2nc(-c3ccccn3)cs2)on1	–	99.8
CCCCCCN1C[C@H](n2cc(C3CC3)nn2)[C@@H](O)C[C@@H]1c1ccc(C)cc1	–	77.3
O=C1C=CC(=O)C(C2=C3C(=O)N(CCc4ccccc4)CC(=O)N3CCC2)=C1	–	80
Nc1c(Br)c(Br)c(N)c2c1C(=O)c1ccccc1C2=O	–	–
COc1ccc(C(=O)N2CCCC(c3nc(CCNC(C)=O)cs3)C2)cc1 (centres undefined)	–	–
COc1cccc2cc(C(=O)Nc3sc(-c4ccccc4)cc3C(N)=O)oc12	–	–
Cc1ccc(-c2cc(C(=O)Nc3ccncc3)c3ccccc3n2)o1	–	74
Cc1ccc(NC(=O)N2CC3CCCN3c3ccccc32)cc1Cl (centres undefined)	–	89.3
COc1ccc(C(=O)N2CCC3(C2)C(=O)N(C)c2ccccc23)cc1OC (centres undefined)	–	–
COc1ccccc1-n1ccn2cc(-c3cccs3)nc2c1=O	–	–
O=C1C(=O)N(Cc2csc(-c3ccc(Cl)cc3)n2)c2ccc(Br)cc21	–	–
CC1=CC(=O)C=CC1=NC(=NS(=O)(=O)c1ccc(C)cc1)c1ccccc1	–	58
CCOc1ccccc1C(=O)N1CCC2(CC1)NC(=O)N(Cc1ccc(Cl)cc1)C2=O	–	55
O=C(NC(Nc1ccccc1)C(Cl)(Cl)Cl)c1ccc(Cl)cc1 (centres undefined)	–	–
CN1C(=O)c2cccnc2Sc2cc(NC(=O)c3cccc(Cl)c3)ccc21	–	–
OCCn1c(-c2ccc(Cl)cc2)csc1=Nc1ccccc1	–	69
COC(=O)CNC(=O)N1CCC2(CC1)Nc1ccccc1-n1cccc12	–	–
CC1=NN(c2ccc(Cl)c(Cl)c2)C(=O)/C1=C/c1ccc(N(C)C)cc1	–	–
COc1ccc(NC(=O)Cn2c(-c3ccc(OC)c(OC)c3)nc3ccccc3c2=O)cc1Cl	–	–
CC(C)CCNC(=O)CCC(=O)N1CC2CCCN2c2ccccc21 (centres undefined)	–	–
CCCN1C(=O)Cc2ccccc2C1C(=O)NCc1ccccc1OC (centres undefined)	–	–
COc1ccccc1C1C=C(c2ccc(Br)cc2)Nc2ncnn21 (centres undefined)	–	–
O=c1c2ccccc2c(-c2ccc(F)cc2)nn1-c1cc(N2CCOCC2)ccc1[N+](=O)[O-]	–	–
COc1cccc(C2C=C(c3ccc(C)cc3)Nc3ncnn32)c1OC (centres undefined)	–	–
CC(NC(=O)Cc1ccc([N+](=O)[O-])cc1)c1ccccc1 (centres undefined)	–	·
CC(=O)Nc1ccc(SC[C@H](c2ccccc2)N2CCN(CCc3ccccc3)CCC2=O)cc1	–	98.0
Cc1ccc(C)c(NC(=O)CSc2nc(C)cc(C)n2)c1	–	–
